These results are taken from PubChem BioAssay AID1851 (National Center for Advancing Translational Sciences (NCATS), 2009).

SMILES strings stand for the structures. The campaign covered roughly 16,000 compounds. About 5,700 (36%) were called active. Inconclusive results (about 24%) are left out. The list shows a part of the results. A number with no mark means an inactive call. Calls follow the shape of the dose curve; as a rule, active = well fitted curve in the direction sought with a large enough effect; inconclusive = small, poorly fitted or top-dose-only effect, or effect the other way; inactive = no such curve, though single readings can be large or run the other way.
% is scaled to controls: 0 for no effect and ±100 for the full control effect.

In this assay the target is Cytochrome P450 1A2 (Homo sapiens) (UniProt P05177). The experiment in a line: Cytochrome panel assay with activity outcomes. Particulars: recombinant CYP, pro-luciferin dealkylation, luminescence, p450-cyp1a2; series mostly up to 57.1 µM; activity, negative = inhibition: at the top concentration.
Sequence of Cytochrome P450 1A2 (Homo sapiens) (P05177 whole entry, looked up): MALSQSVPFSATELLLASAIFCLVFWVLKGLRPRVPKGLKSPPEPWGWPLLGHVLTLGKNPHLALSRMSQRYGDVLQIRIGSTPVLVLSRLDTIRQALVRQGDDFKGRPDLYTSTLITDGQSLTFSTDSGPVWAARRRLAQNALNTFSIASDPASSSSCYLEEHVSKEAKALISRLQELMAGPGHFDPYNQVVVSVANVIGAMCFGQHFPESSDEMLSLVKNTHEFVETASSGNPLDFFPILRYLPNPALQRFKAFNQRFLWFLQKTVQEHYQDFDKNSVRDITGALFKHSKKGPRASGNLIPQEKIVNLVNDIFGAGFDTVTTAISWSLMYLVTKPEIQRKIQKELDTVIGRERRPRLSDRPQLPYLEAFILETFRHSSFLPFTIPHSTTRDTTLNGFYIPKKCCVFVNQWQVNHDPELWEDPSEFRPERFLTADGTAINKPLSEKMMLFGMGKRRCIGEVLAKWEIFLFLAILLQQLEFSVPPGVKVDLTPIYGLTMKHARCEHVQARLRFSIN
For `CNC(=O)/C(C#N)=c1\s/c(=C/C(=O)OC)c(=O)n1-c1ccccc1`, the “activity, negative = inhibition” value was -4.92%.
Turning to `Cc1cccc(OCCCCCn2ccnc2)c1`, the AC50 was 0.282 µM (active).
Still for that read-out and setting: the value for `Cc1cccc(CNc2ncncc2-c2cccc(C#N)c2)c1` was 2.51 µM (active); that for `COc1ccc2cc3cc(C(=O)Nc4ccc5c(c4)OCO5)oc3nc2c1` was 0.501 µM (active).
In the case of `CCCS(=O)(=O)N1CCCC(C(=O)NCCN2CCOCC2)C1` (stereo unspecified), the “activity, negative = inhibition” value was -13.1%.
Turning to `COc1cc(/C=N/NC(=O)c2cccs2)ccc1OCc1ccccc1`, the concentration at half-maximal activity (AC50) was 0.794 µM (active).
As to `CC(C)=CCC/C(C)=C/CO/N=C1/C[C@@H](O)[C@@H](O)[C@@H]2[C@@H]3C(=O)N(Cc4ccc5c(c4)OCO5)C(=O)[C@H]3CC[C@@H]12`, the activity, negative = inhibition is -3.81% [at 11.4 µM].
`COc1ccccc1/C=N/NC(=O)CC(=O)Nc1ccc(Cl)c(Cl)c1`: the AC50 was 1.78 µM (active).
With `Cc1[nH]nc(-c2ccc(OCc3cnn(-c4ccccc4)c3)cc2O)c1Oc1ccccc1F`, the AC50 is 22.4 µM (active).
The same measure, in the same setting: the value for `O=S(=O)(Cc1cc(Oc2ccccc2)nc(-c2ccccc2)n1)c1ccccc1` was 0.708 µM (active).
On to `Cc1cc(NC(=O)Nc2ccc(F)cc2)no1`, for which the AC50 was 10 µM (active).
Same read-out and setting: under `COc1c2c(nc3ccccc13)O[C@H]([C@@](C)(O)CO)C2` stands 12.6 µM (active).
Turning to `COC(=O)CNC(=O)CCCCC(=O)NCC(=O)OC`, the “activity, negative = inhibition” value is 5.92%.
Turning to `C[C@H](NC[C@H](O)CP(=O)(O)CC1CCCCC1)c1ccc(Cl)c(Cl)c1`, the AC50 is 39.8 µM (active).
`CO[C@H]1COC(=O)[C@H](C)NC(=O)C/C=C\[C@@H](C)[C@H](OC)COC(=O)[C@@H](OCc2ccccc2)/C=C\[C@@H]1C`: the activity, negative = inhibition was -11.8% [at 11.4 µM].
With `CCn1nnnc1SCC(=O)NC1CCCC1`, the “activity, negative = inhibition” value was -18%.
Turning to `CCCCOC(=O)Nc1ccccc1C(=O)OC`, the AC50 is 2 µM (active).
For the molecule `CCC(=O)NC(NCC1CCCO1)C(Cl)(Cl)Cl` (stereo unspecified), the “activity, negative = inhibition” value was 9.29%.
Regarding `Cc1ccc(-c2csc(NC(=S)NC(=O)/C=C/c3ccco3)n2)cc1`, the AC50 is 5.62 µM (active).
`O=C(Nc1cccc(F)c1)N1CC2(CCN(C(=O)c3csnn3)CC2)C1`: the “activity, negative = inhibition” value was -1.09%.
Still for that read-out and setting: under `O=C(NCC1COc2ccccc2O1)C1C2C=CC3(CN(Cc4cccs4)C(=O)C13)O2` (stereo unspecified) stands -8.02%.
As to `Fc1cccc(C2NC(=S)NC3=C2N2CCC3CC2)c1` (stereo unspecified), the AC50 result is “inactive”.
Still for that read-out and setting: under `Cc1ccc(C2CC2C(=O)NN)cc1` (stereo unspecified) stands 0.316 µM (active).
Still for that read-out and setting: under `CCCCC1(C)OC(=O)C(=Cc2ccc(N(CC)CC)cc2)C(=O)O1` (stereo unspecified) stands 5.01 µM (active).
Consider `O=c1cnc2cnc(OCc3ccccc3)nc2n1Cc1ccc(F)cc1`, for which the AC50 is 12.6 µM (active).
`Cc1cc(N)c2cc(NC(=O)Nc3ccc4nc(C)cc(N)c4c3)ccc2n1`: the activity, negative = inhibition is -1.54% [at 11.4 µM].
Consider `COCCCNC(=O)C(=O)N/N=C/c1ccc(OCC(=O)Nc2cccc(Cl)c2C)c(OC)c1`, for which the “activity, negative = inhibition” value is -23.7%.
For the molecule `O=C(NCCCN1CCc2ccccc2C1)C1CCN(S(=O)(=O)N2CCCC2)CC1`, the “activity, negative = inhibition” value was 3.7%.
Consider `Cc1cccc(C2NC(=O)c3c(sc(C)c3C)N2)c1O` (stereo unspecified), for which the AC50 is 3.55 µM (active).
Still for that read-out and setting: under `COc1ccccc1-c1nnc(SCc2nc3ccccc3s2)n1C` stands 14.1 µM (active); under `O=c1c(-c2ccc(Cl)cc2)nc2cnc(N3CCOCC3)nc2n1C[C@H]1CCCO1`, 2 µM (active).
Turning to `COC(=O)C/C=C\[C@@H](C)[C@@H](/C=N\O[C@@H](C)CN1CCCc2nc(C)c(C)cc21)OC`, the activity, negative = inhibition was -0.522% [at 11.4 µM].
Regarding `CC(=O)N1CCC2(CCCN(c3ccccn3)C2)CC1`, the “activity, negative = inhibition” value is 3.81%.
In the case of `O=C(NC1CCCc2ccccc21)c1ccc(=O)[nH]c1` (stereo unspecified), the “activity, negative = inhibition” value is 15%.
Same read-out and setting: the value for `CCc1ccc(NC(=O)CSc2nc3cc(C(=O)OC)ccc3c(=O)n2Cc2ccco2)cc1` was -27.9%; that for `CCCNC(=O)CC(NS(=O)(=O)c1ccc(Cl)cc1)c1ccco1` (stereo unspecified) was -15.2%; that for `COCC(=O)N1CCC[C@@]2(CCN(Cc3ccccc3OC)C2)C1` was 6.76%.
Consider `CN(C)S(=O)(=O)c1ccc2c(c1)/C(=C/c1cc3c([nH]1)CCCC3)C(=O)N2`, for which the AC50 is 0.316 µM (active).
Turning to `COCC(=O)N1CCC2(CC1)CN(Cc1ccccc1OC)C2`, the “activity, negative = inhibition” value was 19.2%.
Take `C=CCNc1nc(Cl)nc(Nc2ccc(OC)cc2)n1`: the AC50 is 2.51 µM (active).
Same read-out and setting: under `COc1ccc(/C=N/NC(N)=S)cc1OC(=O)c1cccc2ccccc12` stands 1.58 µM (active); under `COC(=O)Nc1nc2ccc(C(=O)c3cccs3)cc2[nH]1`, 0.794 µM (active).
As to `COC(=O)C(Cc1c[nH]c2ccccc12)NC(=O)C(C)C` (stereo unspecified), the “activity, negative = inhibition” value is -15.1%.
On the same count and under the same terms, under `COc1cccc(C2C3(C#N)C(N)=NC(OC)(OC)C23C#N)c1` (stereo unspecified) stands -22.7%.
For `CCCn1nnnc1NC(=O)COc1ccc(Cl)cc1C`, the AC50 was 14.1 µM (active).
In the case of `COc1ccc(NC(=O)C2(c3ccc(NC(=O)c4ccc(C)cc4)cc3)CCCC2)cc1`, the “activity, negative = inhibition” value was 5.17%.
For the molecule `C/C(=C(/CCO)SSC[C@@H]1CCCO1)N(C=O)Cc1cnc(C)nc1N`, the “activity, negative = inhibition” value is -10.8% [at 25.6 µM].
For `C/C=C\C1=C(CO)[C@H](O)[C@H]2O[C@H]2[C@H]1O`, the activity, negative = inhibition was -3.7% [at 11.4 µM].
As to `O=C1C2=CC[C@@H]3C(=O)N(c4ccc(F)cc4F)C(=O)[C@H]3[C@H]2[C@H](O)[C@H]2O[C@H]12`, the activity, negative = inhibition is -3.38% [at 11.4 µM].
Consider `CC(C)(C)Nc1nc(N2CCCC2)nc(N2CCCC2)n1`, for which the AC50 was 0.631 µM (active).
Consider `COC(=O)c1ccc(NC(=O)C2CCCCC2C(=O)O)cc1` (stereo unspecified), for which the “activity, negative = inhibition” value is 11.3%.
For `COc1ncc2nc(-c3cc(F)cc(F)c3)c(=O)n(C3CC3)c2n1`, the AC50 is 1.58 µM (active).
Take `Cc1cc(-c2c(C)[nH]n(-c3ccccc3)c2=O)n(-c2ccccc2)n1`: the “activity, negative = inhibition” value is -7.47%.
`CC(=O)C[C@H](O)[C@@H](NC(=O)OC(C)(C)C)C(C)C`: the activity, negative = inhibition is 0.505% [at 11.4 µM].
For the molecule `c1ccc(Nc2ncnc3ccc(-c4ccc5c(c4)OCO5)cc23)cc1`, the AC50 is 0.251 µM (active).
Take `c1ccc(SCc2nc3ccccc3[nH]2)cc1`: the AC50 was 11.2 µM (active).
The same measure, in the same setting: under `CC(CCc1ccccc1)NC(=O)/C=C/c1ccccc1` (stereo unspecified) stands 12.6 µM (active).
In the case of `Cn1cccc1C(=O)N1CCC2(CCN(Cc3ccccc3)CC2)CC1`, the “activity, negative = inhibition” value was 10.3%.
As for `CCOC(=O)[C@H](CCc1ccccc1)N[C@@H](C)C(=O)N1CCC[C@H]1C(=O)O`, the “activity, negative = inhibition” value was -6.41% [at 25.6 µM].
On the same count and under the same terms, under `CC(C)CN1CCC2(CC1)CCN(C(=O)c1cccc(F)c1)CC2` stands 0.754%.
As to `CNc1cc(CSC)nc(SCc2ccc(Cl)c(Cl)c2)n1`, the AC50 was 4.47 µM (active).
